The nature of assay [1]: qHTS assay to test for compound auto fluorescence at 535 nm (green) in HEK293 cells (AID 720680).
Assay [2] in a line: qHTS assay to test for compound auto fluorescence at 460 nm (blue) in HEK293 cell free culture (AID 720681). The method, boiled down:
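Blue fluorescence (Ex 405/Em 460 nm, triamterene-equivalent) was read immediately after pin transfer of compound or DMSO into medium (DMEM, 10% FBS) without cells.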

A short description of assay [3]: qHTS assay to test for compound auto fluorescence at 535 nm (green) in HEK293 cell free culture (AID 720682). The essentials:
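Compounds were pin-transferred into cell-free DMEM with 10% FBS, and green fluorescence was read at excitation 485 nm and emission 535 nm. Intensities were expressed as fluorescein-equivalent values.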

The nature of assay [4]: qHTS assay to test for compound auto fluorescence at 590 nm (red) in HEK293 cell free culture (AID 720683). The method, boiled down: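 Red-channel autofluorescence of compounds in culture medium (DMEM, 10% FBS), no cells, measured at 540/590 nm. Rose Bengal sodium is the reference fluorophore for equivalence.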
Assay [5] is described as follows: qHTS assay to test for compound auto fluorescence at 590 nm (red) in HepG2 cell free culture (AID 720684). The essentials:
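No cells present: MEM + 10% FBS only. Compound pinned in, red label read (540/590 nm). Activity = fluorescence equivalent to Rose Bengal sodium.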
In general terms: qHTS replaces the single test concentration by a dilution series.

A short description of assay [6]: qHTS assay to test for compound auto fluorescence at 460 nm (blue) in HepG2 cell free culture (AID 720685). The essentials:
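Cell-free plates of MEM plus 10% FBS received 23 nL compound or DMSO vehicle; blue-channel (405/460 nm) intensity scored against triamterene as reference fluorophore.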

Assay [7] is described as follows: qHTS assay to test for compound auto fluorescence at 535 nm (green) in HepG2 cell free culture (AID 720686).
Assay [8] concerns the target Glucocorticoid receptor (Homo sapiens) (UniProt P04150). The assay can be described thus: qHTS assay to identify small molecule agonists of the glucocorticoid receptor (GR) signaling pathway (AID 720691; active = well fitted activation curve with a large enough effect in the signal ratio in the repeat runs, not every such curve was filed as active; the % refers to the signal ratio). The essentials:
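Agonist-mode qHTS in HeLa cells stably expressing a glucocorticoid-response-element beta-lactamase reporter. Fluorescence intensity read with FRET substrate (2 h, room temperature) after 18 h compound treatment at 37 C.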

Assay [9] in a line: qHTS assay for identifying genotoxic compounds that show differential cytotoxicity against isogenic chicken DT40 cell lines with known DNA damage response pathways - wild type cell line (AID 743012). Note: nearly all actives have a fitted effect of over 60% in size. Note: potency is the fitted concentration of half-maximal effect. The method, boiled down:
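Viability by ATP luminescence (CellTiter-Glo, 30 min RT) after 40 h compound treatment at 37 C/5% CO2, using 300 parental DNA repair-proficient DT40 cells per well.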

Assay [10] in a line: qHTS assay for identifying genotoxic compounds that show differential cytotoxicity against isogenic chicken DT40 cell lines with known DNA damage response pathways - Rev3 mutant cell line (AID 743014). Note: nearly all actives have a fitted effect of over 55% in size. Note: potency is the fitted concentration of half-maximal effect.
Assay [11] can be described thus: qHTS assay for identifying genotoxic compounds that show differential cytotoxicity against isogenic chicken DT40 cell lines with known DNA damage response pathways - Rad54/Ku70 mutant cell line (AID 743015). Note: nearly all actives have a fitted effect of over 60% in size. Note: potency is the fitted concentration of half-maximal effect.
The nature of assay [12]: qHTS assay to identify small molecule antagonists of the androgen receptor (AR) signaling pathway - cell viability counter screen (AID 743033; note: nearly all actives have a fitted effect of over 45% in size).
A short description of assay [13]: qHTS assay to identify small molecule antagonists of the androgen receptor (AR) signaling pathway using the MDA cell line - cell viability counter screen (AID 743041; note: nearly all actives have a fitted effect of over 45% in size). The method, boiled down: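 Using the breast carcinoma line MDA-kb2 AR-luc, test chemicals were co-incubated with R1881 for 16 h; CellTiter-Fluor reagent, added at 15.5 h, provided a fluorescence measure of live cells.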

Assay [14] has as its target Glucocorticoid receptor (Homo sapiens) (UniProt P04150). The assay can be described thus: qHTS assay to identify small molecule antagonists of the glucocorticoid receptor (GR) signaling pathway (AID 720692; active = well fitted inhibition curve with a large enough effect in the signal ratio in the repeat runs, not every such curve was filed as active; the % refers to the signal ratio). The essentials:
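Inhibition of dexamethasone-driven (5 nM final) beta-lactamase expression was measured in GRE-reporter HeLa cells over 18 h at 37C. Fluorescence was read after 2 h with the B/G FRET substrate at room temperature.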

Assay [15] is described as follows: qHTS assay to identify small molecule antagonists of the glucocorticoid receptor (GR) signaling pathway - cell viability counter screen (AID 720693). Note: nearly all actives have a fitted effect of over 55% in size.
Assay [16] in a line: qHTS assay to identify small molecule antagonists of the thyroid receptor (TR) signaling pathway - cell viability counter screen (AID 743064). Note: nearly all actives have a fitted effect of over 50% in size. The method, boiled down:
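In-well cytotoxicity read by CellTiter-Fluor (30 min, 37 C) following 23.5 h exposure of GH3 cells bearing a TRE-luciferase sensor. Compounds were added alongside 1 nM (final) T3 to drive TR transactivation.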

A short description of assay [17]: qHTS assay to test for compound auto fluorescence at 460 nm (blue) in HepG2 cells (AID 720687). The essentials:
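Blue-channel autofluorescence (Ex/Em 405/460 nm, triamterene-equivalent) was measured after 1 hr compound exposure at 37 C, 5% CO2. Cells were HepG2, plated overnight at 37 C in MEM plus 10% FBS.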

Assay [18] has as its target Androgen receptor (Homo sapiens) (UniProt P10275). The assay can be described thus: qHTS assay to identify small molecule agonists of the androgen receptor (AR) signaling pathway (AID 743036; active = well fitted activation curve with a large enough effect in the signal ratio in the repeat runs, with a control signal flat, not every such curve was filed as active; the % refers to the signal ratio). The essentials: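 Activation was read as beta-lactamase FRET signal from LiveBLAzer B/G substrate, added for 2 h at room temperature. Before that, GeneBLAzer AR-UAS-bla GripTite (HEK293) cells had 16 h compound exposure at 37C.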

Assay [19] shares this target. Kind of assay: qHTS assay to identify small molecule agonists of the androgen receptor (AR) signaling pathway using the MDA cell line (AID 743040; note: nearly all actives have a fitted effect of over 20% in size). The method, boiled down: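 Stable MMTV-luciferase reporter in MDA-kb2 cells; note the promoter carries GR as well as AR response elements. 16 h compound treatment, 37C, 0% CO2; ONE-Glo luminescence endpoint.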

Molecules are shown by their SMILES. Inconclusive results are not listed. Calls of active or inactive are those of the source. Unless noted, calls come from the whole dose curve; as a rule, active = well fitted curve in the direction sought with a large enough effect in the repeat runs; inconclusive = weak or mixed curves; inactive = no such curve, though single readings can be large; an effect the other way counts as inactive or inconclusive.

Chain of Glucocorticoid receptor (Homo sapiens) (P04150 whole entry, looked up): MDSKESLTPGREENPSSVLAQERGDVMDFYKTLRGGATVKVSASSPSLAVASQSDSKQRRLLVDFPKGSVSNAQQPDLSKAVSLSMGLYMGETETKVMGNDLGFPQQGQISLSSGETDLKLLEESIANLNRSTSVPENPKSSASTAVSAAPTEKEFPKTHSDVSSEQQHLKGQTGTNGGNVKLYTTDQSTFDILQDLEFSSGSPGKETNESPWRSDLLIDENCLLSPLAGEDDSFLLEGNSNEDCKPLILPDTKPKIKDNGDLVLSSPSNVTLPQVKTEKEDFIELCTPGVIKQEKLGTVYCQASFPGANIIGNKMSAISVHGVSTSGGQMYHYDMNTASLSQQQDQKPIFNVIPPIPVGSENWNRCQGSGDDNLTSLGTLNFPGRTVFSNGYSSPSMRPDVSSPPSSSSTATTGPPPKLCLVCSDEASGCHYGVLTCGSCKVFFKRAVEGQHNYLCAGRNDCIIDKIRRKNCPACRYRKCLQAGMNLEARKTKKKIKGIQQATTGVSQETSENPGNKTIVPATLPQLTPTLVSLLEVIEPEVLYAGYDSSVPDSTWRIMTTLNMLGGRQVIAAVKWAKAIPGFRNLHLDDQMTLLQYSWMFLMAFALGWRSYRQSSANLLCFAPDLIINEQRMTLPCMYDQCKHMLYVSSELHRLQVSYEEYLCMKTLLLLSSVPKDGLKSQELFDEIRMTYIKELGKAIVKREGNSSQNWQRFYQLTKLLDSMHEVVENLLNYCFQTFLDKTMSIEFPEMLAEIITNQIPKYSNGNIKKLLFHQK
Chain of Androgen receptor (Homo sapiens) (P10275 whole entry, looked up): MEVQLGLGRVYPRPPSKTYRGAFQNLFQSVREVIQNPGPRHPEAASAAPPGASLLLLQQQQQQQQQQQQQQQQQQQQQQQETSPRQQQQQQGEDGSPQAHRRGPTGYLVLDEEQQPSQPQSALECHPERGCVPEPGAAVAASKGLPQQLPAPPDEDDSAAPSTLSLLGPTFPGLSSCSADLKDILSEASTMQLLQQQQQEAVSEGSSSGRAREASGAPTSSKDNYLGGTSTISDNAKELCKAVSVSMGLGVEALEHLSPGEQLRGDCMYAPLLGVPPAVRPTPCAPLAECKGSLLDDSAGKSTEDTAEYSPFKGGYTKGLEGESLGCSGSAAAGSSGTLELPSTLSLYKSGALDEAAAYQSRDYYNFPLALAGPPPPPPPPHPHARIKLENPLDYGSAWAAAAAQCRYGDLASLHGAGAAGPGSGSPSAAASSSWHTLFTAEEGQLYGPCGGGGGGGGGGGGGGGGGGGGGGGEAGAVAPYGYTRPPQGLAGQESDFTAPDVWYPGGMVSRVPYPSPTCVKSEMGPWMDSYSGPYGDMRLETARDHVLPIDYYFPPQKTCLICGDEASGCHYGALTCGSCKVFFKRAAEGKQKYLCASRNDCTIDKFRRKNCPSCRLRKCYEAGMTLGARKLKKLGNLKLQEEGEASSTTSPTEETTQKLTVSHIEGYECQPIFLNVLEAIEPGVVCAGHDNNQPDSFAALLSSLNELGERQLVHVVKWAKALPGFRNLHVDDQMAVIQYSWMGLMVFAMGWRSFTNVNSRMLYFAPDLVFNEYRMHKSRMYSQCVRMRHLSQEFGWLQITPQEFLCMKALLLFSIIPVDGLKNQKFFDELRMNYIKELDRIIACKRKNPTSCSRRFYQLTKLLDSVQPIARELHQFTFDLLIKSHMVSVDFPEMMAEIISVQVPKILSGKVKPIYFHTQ

Regarding `ClC(Cl)Br`, the outcome in assay [1], in assay [2], in assay [3], in [4], in assay [5] and in assay [6] was inactive. Moreover, the molecule was called inactive in [7] and in [8]. Moreover, the Potency result in [9], in assay [10], in assay [11], in assay [12] and in assay [13] was “inactive” each time.
As for `CCC(Cl)[N+](=O)[O-]` (stereo unspecified), the molecule was classed as inactive in assay [1], in assay [2], in [3], in [4], in assay [5] and in assay [6]. The molecule was classed as inactive in assay [7] and in [8]. Also, the Potency entry in assay [14], in [15], in assay [9], in assay [10], in [11] and in assay [12] was “inactive” each time. Also, the Potency result in [13] and in assay [16] was “inactive” in each case.
Regarding `CCS(=O)(=O)C(C)(C)S(=O)(=O)CC`, the molecule was called inactive in assay [1], in [2], in [3], in assay [4], in assay [5] and in assay [6]. For the same molecule, the result in assay [7] and in [8] was inactive. The Potency entry in [14], in [15], in assay [9], in assay [10], in [11] and in assay [13] was “inactive” each time. Moreover, in assay [16], the Potency entry is “inactive”.
As to `O=C(NCO)NCO`, the result in [1], in assay [2], in assay [3], in [4], in assay [5] and in assay [6] was inactive. The call in assay [7] and in assay [8] was inactive. The Potency result in assay [14], in assay [15], in [9], in [10], in assay [11] and in [12] was “inactive” in each case. Besides, in assay [13], the Potency entry was “inactive”.
For the molecule `CC(COc1ccc(Oc2ccccc2)cc1)Oc1ccccn1` (stereo unspecified), the call in assay [1], in assay [2], in [3], in [4], in assay [5] and in [6] was inactive. Moreover, the call in [7], in assay [17] and in assay [18] was inactive. In addition, the Potency entry in assay [15], in assay [12], in assay [19] and in assay [13] was “inactive” throughout. In addition, in assay [11], the Potency was 61.1 µM (active).
Take `COP(=S)(OC)Oc1ccc(S(N)(=O)=O)cc1`: the call in assay [1], in [2], in [3], in assay [4], in assay [5] and in [6] was inactive. The outcome in assay [7] and in assay [17] was inactive. Besides, the Potency entry in assay [15], in assay [11], in assay [12], in [13] and in [16] was “inactive” in each case.
As for `O=c1oc2ccccc2c(O)c1C1CCCc2ccccc21` (stereo unspecified), the outcome in [1], in [2], in assay [4], in assay [5], in assay [6] and in assay [7] was inactive. Further, the call in assay [17] and in assay [8] was inactive. For the same molecule, the Potency result in assay [14], in assay [15], in assay [9], in assay [10], in assay [11] and in [12] was “inactive” each time. For the same molecule, the Potency result in [13] is “inactive”.
On to `C(CCOCC1CO1)COCC1CO1` (stereo unspecified), for which the outcome in [1], in assay [2], in assay [4], in assay [5], in assay [6] and in assay [7] was inactive. Also, the molecule was classed as inactive in assay [17] and in assay [8]. The Potency result in assay [14], in [15], in [12] and in [13] was “inactive” throughout. For the same molecule, the Potency is 12 µM (active) in assay [9], 1.07 µM (active) in [10] and 15.1 µM (active) in [11].
In the case of `Cc1cc(C)c(C(=O)P(=O)(C(=O)c2c(C)cc(C)cc2C)c2ccccc2)c(C)c1`, the outcome in assay [1], in assay [2], in assay [3], in [4], in assay [5] and in assay [6] was inactive. Besides, the result in [7] and in assay [8] was inactive. For the same molecule, the Potency entry in [14], in assay [15], in assay [9], in [11], in assay [12] and in assay [13] was “inactive” in each case. Moreover, in assay [16], the Potency entry was “inactive”.
